Source: the supplement of paper PMC6555819

tested on: VDR:RXRa (NR concentration 270 nM, RXRa partner concentration 90 nM); assay: PBM binding z-score (relative to random genomic background probes); higher = stronger binding; sequences stand for … in GC…GCGATTGACAGCGTAGAATGAAGG
Protocol: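 Protein-binding microarray (Agilent 4x180K custom design, double-stranded 60-nt probes: 5' GC cap, 34-nt variable region, 24-nt constant primer region; full probe sequence given). Purified or IVT nuclear receptor:RXRα heterodimers (3:1 NR:RXRα, mostly 270:90 nM) or homodimers were incubated for 1 h in PBS with 2% milk and no ligand, then detected with Alexa488 antibodies. Fluorescence from o1-orientation probes (~5 replicates averaged) was converted to z-scores against 500 random hg19 background probes. Variable regions are seed direct-repeat (DR0–DR5) sites, all their single-nucleotide variants and half-site ablations.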

| Sequence | PBM binding z-score |
| --- | --- |
| AATACAGGGTCACTAGGCCGGAGTAGGTACGAAT | 4.11 |
| AATACAGGGTCATCGTAGGGCAGAGTACGCACAG | 5.71 |
| CGAACTAGGTGAGAACAGGACAGTGAAGGATGAT | -0.123 |
| TCTTGTAGATCAATAGTGGTTAAGAAAGTGCGCT | 0.673 |
| CGAAGTAGGTCATCCAGGACAGTGAATACATTGA | 5.12 |
| ATTTCTAGGTAAAGTTCAGTGAAAGATCGATAGA | 2.11 |
| CTCGAAAGGTCGGTTGCGGTGAGTATACGGATAA | 1.11 |
| TCTAGTTGGTCACGGAGGTCACCCACGACGGGTA | 5.63 |
| TGTCAAAGTTTAAAGGTAACGTAAGTATCCACAC | 1.33 |
| CTACCAAGGTGAACAAGGTCGATGATTACTATTC | 4.83 |
| TTACCAAGATGAAGGTCGTTGATCCCTCTGTAGA | 0.991 |
| CCTACTGGGCCATCAGGTCATTGCTATCAACGTT | 1.71 |
| ACTAATAGTTGAGACGAGGGCAACCGATAGGTTG | 1.27 |
| CCTAGTAGGCCAGGGTCACTCAAGCATTTCGCTT | 2.7 |
| TCTAGTTGGTCACGGAGGTCACACACGACGGGTA | 5.62 |
| GCGACTGGGGCAACAGCAGGTTACCATAACTTAA | -0.189 |
| ACTCGTAGGACAAAGGTCAGAGCTACGCCAGTGA | 2.89 |
| CGTCCAAGGTCGTAGGAGGTCAGTGAAGACAGAT | 5.47 |
| ATCTCTAGGTAAAGATAGTTCAGTGAGTGCAAAT | 5.05 |
| TATAGCAGGCCAGAGGGTCACTCAAGAGGTACGG | 1.58 |

| Sequence | PBM binding z-score |
| --- | --- |
| GCGACTGGGGCAAAGCAGGTTATCATAAGGTTGG | 0.334 |
| AGAATGAGGTTATAAAGATCAGGGAATTGCGGTC | 1.27 |
| CAAACTAGGTCACGATAGGTCAAAGTCGAATGAC | 5.51 |
| TTACCAAGGTGAGCTCAGGTCGTTGATCCAACTC | 1.81 |
| TGTCAAAGTTCAAAGGCAACGTAAGTATCCACAC | 4.26 |
| ATCGAAAGGTCGAGGTGATTATAGAGAAAGGGAA | 2.43 |
| TAGCCTAGGTCATCCGGGCCAGTATAGTGTCGGC | 3.81 |
| CGAACTAGGACATTGACAGGACAGTGAATAGTAA | -0.192 |
| GCTGCTAGGCCAGGTTGGTCAGCTAACGGGTACG | -1.03 |
| ATACCAAGTTGATCGTGAGGTCGTTGATACTAAC | 2.68 |
| CTCAAAAGGTCGTGCTCAGGTGAGTATACCAAAC | 3.5 |
| AGAACGAGGGCAACGAGTTGATAGCACGGGTGGC | 5.16 |
| GGAACGAGGGCAAAGTTGATCGCATCTGTCGACG | 1.1 |
| CCCATTAGTTGACCATAAGGGCAACCGAAGCTCG | 0.855 |
| ATATGTAGGTTACATCCGGGTCATTCAGGCTATG | 4.26 |
| GCCACTGGGGCATCAGCAGGTTACCATAACTTAA | -0.378 |
| ATATGTAGGTTGTCGGGTCATTCAGTTTGCGCAT | 5 |
| AGAATGAGGTTACCTAAGATCAGGGAAACGCTTG | 1.47 |
| ATAGAAAGGTCGAGGTGAGTATAGAGAAAGGGAA | 2.79 |
| AGAATGAGGTTATTAAGATCAGGGATTTGCGGTC | 2.6 |
